Compound activity as filed in PubChem.
Pf_Dd2_inh: inhibitors of Plasmodium falciparum Dd2 growth. AID 1159554. activity change, % at 10 µM. P. falciparum Dd2 growth, SYBR Green, 72 h; active compounds read low. actives 2.3% (n = 94,000); in the data active = activity change below about -80%
C_diff_growth: blocks growth of Clostridium difficile; AID 1259249; Clostridium difficile clinical isolate growth, OD600, 24 h; active compounds read low; actives 0.25% (n = 86,000); growth activity, negative = inhibition, % at 16 µg/mL (by protocol);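 active = mean growth activity at or below -80% and every replicate also at or below -80%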
A number is an active result; i = inactive; ? = inconclusive; nt = not tested or not shown. Shown are actives, neighbours in structure and some others; about 2.3% of the full set was active somewhere.

SMILES Pf_Dd2_inh C_diff_growth
C[C@@H]1CN([C@@H](C)CO)C(=O)c2cccc(NC(=O)Nc3ccc4c(c3)OCO4)c2O[C@@H]1CN(C)Cc1ccc(-c2ccccc2)cc1 i -96
CC(C)(O)C#Cc1ccc([C@H]2[C@H](CO)N3CCCCN(C(=O)c4ccc(F)cc4)C[C@@H]23)cc1 -94 i
C[C@H]1CN([C@@H](C)CO)S(=O)(=O)c2ccc(C#Cc3ccccc3F)cc2O[C@@H]1CN(C)C i i
COc1ccc2c3c([nH]c2c1)[C@H](CO)N(C(=O)C1CCOCC1)CC31CN(C)C1 i nt
CCC(=O)Nc1ccc2c(c1)OC[C@H](C)N(Cc1ccccn1)C[C@H](C)[C@H](OC)CN(C)C2=O -84 nt
Cc1cccc(NC(=O)Nc2ccc3c(c2)C(=O)N(C)[C@@H]2CC[C@H](CC(=O)NCc4ccccc4Cl)O[C@H]2CO3)c1 i nt
CNC(=O)C[C@@H]1CC[C@H]2[C@@H](COc3ccc(NC(=O)C(C)C)cc3C(=O)N2C)O1 i i
COc1cccc(NC(=O)N2[C@H](CO)[C@@H](c3ccccc3)[C@H]2CNC(C)C)c1 i i
C[C@H]1CN([C@@H](C)CO)C(=O)c2cccc(NC(=O)c3nc4ccccc4s3)c2O[C@H]1CN(C)C(=O)Nc1cccc2ccccc12 i nt
C[C@@H]1CN([C@H](C)CO)C(=O)Cc2cc(NC(=O)Nc3ccc(F)cc3)ccc2O[C@H]1CN(C)Cc1ccc(C(=O)Nc2ccccc2N)cc1 i i
CC(C)(O)C#Cc1ccc([C@H]2[C@@H](CO)N3CCCCN(C(=O)c4ccc(F)cc4)C[C@H]23)cc1 i i
C[C@H]1CN([C@@H](C)CO)C(=O)c2cccc(NC(=O)C3CCCCC3)c2O[C@@H]1CN(C)Cc1ccc(C(=O)Nc2ccccc2N)cc1 -88 i
C[C@@H]1CN([C@H](C)CO)C(=O)c2cccc(NC(=O)CCCCCC(=O)Nc3ccccc3N)c2O[C@@H]1CN(C)Cc1ccc(-c2ccccc2)cc1 -89.2 i
C[C@H](CO)N1C[C@H](C)[C@@H](CN(C)Cc2ccc(C(=O)O)cc2)Oc2ccc(NC(=O)Nc3ccc(C(F)(F)F)cc3)cc2CC1=O i i
COc1ccc(S(=O)(=O)Nc2ccc3c(c2)C(=O)N([C@@H](C)CO)C[C@H](C)[C@@H](CN(C)C(=O)Nc2ccc(C(F)(F)F)cc2)OCCCC[C@@H](C)O3)cc1 -84 i
C[C@@H]1CN([C@H](C)CO)C(=O)c2cc(NS(=O)(=O)c3ccc(Cl)cc3)ccc2O[C@@H](C)CCCCO[C@@H]1CN(C)S(=O)(=O)c1cccs1 i i
COc1ccc2c3c(n(C)c2c1)[C@H](CO)NCC31CCN(Cc2ccccc2F)CC1 ? i
COc1ccc2c3c(n(C)c2c1)[C@H](CO)N(Cc1cccc(F)c1)CC31CN(C)C1 i i
C[C@@H]1CCCCO[C@@H](CN(C)C(=O)Nc2ccc(F)cc2)[C@H](C)CN([C@H](C)CO)C(=O)c2cc(NS(=O)(=O)c3ccc(F)cc3)ccc2O1 i i
C[C@H](CO)N1C[C@H](C)[C@H](CN(C)Cc2ccc(Oc3ccccc3)cc2)Oc2ccc(NC(=O)CCN3CCOCC3)cc2CC1=O i i
CO[C@H]1CN(C)C(=O)c2cc(NC(C)=O)ccc2OC[C@H](C)N(Cc2ccncc2)C[C@H]1C -80 nt
COc1ccc(S(=O)(=O)N(C)C[C@@H]2OCCCC[C@@H](C)Oc3ccc(NC(=O)Nc4ccc5c(c4)OCO5)cc3C(=O)N([C@@H](C)CO)C[C@H]2C)cc1 -82 i
CO[C@H]1CC[C@@H]2CCN(C)C(=O)C[C@@H](c3ccccc3)CN(C)C(=O)c3cccc(C#N)c3OC[C@@H]1O2 nt i
C[C@@H]1CCCCO[C@@H](CN(C)S(=O)(=O)c2ccc(Cl)cc2)[C@@H](C)CN([C@H](C)CO)C(=O)c2cc(NC(=O)CCCCCC(=O)Nc3ccccc3N)ccc2O1 i nt
COc1ccc(NC(=O)Nc2cccc3c2O[C@@H](CN(C)Cc2ccc(C(=O)Nc4ccccc4N)cc2)[C@@H](C)CN([C@H](C)CO)C3=O)cc1 i i
SMILES Pf_Dd2_inh C_diff_growth
CCC(=O)N1[C@H](C#N)[C@@H](c2ccccc2-c2ccccc2)[C@H]1CO i i
COc1ccc2c3c([nH]c2c1)[C@H](CO)N(C(=O)CN(C)C)CC31CN(CC2CCCC2)C1 i i
CCCNC(=O)Nc1ccc2c(c1)OC[C@@H](C)N(Cc1ccccc1)C[C@@H](C)[C@H](OC)CN(C)C2=O -87 i
C[C@@H]1CCCCO[C@@H](CN(C)S(=O)(=O)c2cn(C)cn2)[C@@H](C)CN([C@H](C)CO)C(=O)c2cc(NC(=O)Nc3cccc4ccccc34)ccc2O1 i i
CCCC(=O)N1CCC2(CC1)CN(Cc1cccnc1)[C@@H](CO)c1[nH]c3cc(OC)ccc3c12 -90 i
COc1cccc(NC(=O)N2C[C@@H](O)COC[C@H]3O[C@H](CC(=O)NC4CCCC4)CC[C@@H]32)c1 i nt
C[C@@H]1CCCCO[C@@H](CN(C)C(=O)Nc2ccc3c(c2)OCO3)[C@@H](C)CN([C@@H](C)CO)C(=O)c2cc(NC(=O)Nc3cccc4ccccc34)ccc2O1 -91 i
N#C[C@@H]1[C@@H](c2ccc(C#Cc3ccccc3F)cc2)[C@H](CO)N1C(=O)C1CCCC1 i i
CO[C@H]1CN(C)C(=O)c2cc(NC(=O)C3CCC3)ccc2OC[C@@H](C)N(Cc2ccccn2)C[C@H]1C i nt
C[C@H]1CN([C@@H](C)CO)C(=O)c2cc(NC(=O)Nc3cccc4ccccc34)ccc2O[C@H]1CN(C)C(=O)Nc1ccc(C(F)(F)F)cc1 -91 i
COc1ccc2c3c(n(C)c2c1)[C@@H](CO)N(C(=O)Nc1ccc(F)cc1)CC31CCN(C(=O)c2ccccc2F)CC1 -85 i
C[C@H]1CN([C@@H](C)CO)C(=O)c2cccc(NC(=O)CCCCCC(=O)Nc3ccccc3N)c2O[C@H]1CN(C)S(=O)(=O)c1ccc(Cl)cc1 -90 i
C[C@@H]1CN([C@H](C)CO)C(=O)c2cc(C3=CCCCC3)cnc2O[C@@H]1CN(C)C(=O)Nc1cccc(F)c1 i i
COc1ccc(CN(C)C[C@@H]2Oc3ccc(NC(=O)C4CCCCC4)cc3C(=O)N([C@@H](C)CO)C[C@@H]2C)cc1 i i
C[C@@H]1CCCCO[C@@H](CN(C)S(=O)(=O)c2cccs2)[C@H](C)CN([C@@H](C)CO)C(=O)c2cc(NC(=O)NC3CCCCC3)ccc2O1 i i
C[C@@H]1CN([C@H](C)CO)C(=O)c2c(c3ccccc3n2C)-c2ccccc2CO[C@@H]1CN(C)Cc1ccc(C(F)(F)F)cc1 i i
C[C@H](CO)N1C[C@H](C)[C@@H](CN(C)Cc2ccccc2)Oc2c(NC(=O)c3ccc(-c4nccs4)cc3)cccc2C1=O i i
Cc1noc(C)c1S(=O)(=O)N(C)C[C@H]1OCCCC[C@H](C)Oc2ccc(NS(=O)(=O)c3cccs3)cc2C(=O)N([C@@H](C)CO)C[C@@H]1C i i
C[C@@H]1CN([C@@H](C)CO)C(=O)c2cc(NC(=O)Nc3cccc4ccccc34)ccc2O[C@@H](C)CCCCO[C@@H]1CN(C)S(=O)(=O)c1cn(C)cn1 -90 i
C[C@@H]1CCCCO[C@H](CN(C)Cc2ccccc2)[C@H](C)CN([C@@H](C)CO)C(=O)c2cc(NC(=O)CCC(F)(F)F)ccc2O1 i i
